The source of these data is PubChem BioAssay (Tox21).

Inconclusive results are not listed. A call without a number means that no potency is given here. The source made the active and inactive calls. Calls come from the whole dose curve; as a rule, active = well fitted inhibition curve with a large enough effect in the repeat runs; inconclusive = weak or mixed curves; inactive = no such curve, though single readings can be large or run the other way.
Potency is the fitted concentration of half-maximal effect.

This experiment deals with Cytochrome P450 3A4 (Homo sapiens) (UniProt P08684). As to the kind of experiment: Cytochrome P450 Family 3 Subfamily A Member 4 (CYP3A4) small molecule antagonists: luciferase reporter qHTS assay (AID 1671201). Note: nearly all actives have a fitted effect of over 50% in size. The note with it: P450-Glo CYP3A4 enzyme, luciferin luminescence, 1 h; series mostly up to 115 µM. From the text: National Center for Advancing Translational Sciences [NCATS]
Sequence of Cytochrome P450 3A4 (Homo sapiens) (P08684 whole entry, looked up): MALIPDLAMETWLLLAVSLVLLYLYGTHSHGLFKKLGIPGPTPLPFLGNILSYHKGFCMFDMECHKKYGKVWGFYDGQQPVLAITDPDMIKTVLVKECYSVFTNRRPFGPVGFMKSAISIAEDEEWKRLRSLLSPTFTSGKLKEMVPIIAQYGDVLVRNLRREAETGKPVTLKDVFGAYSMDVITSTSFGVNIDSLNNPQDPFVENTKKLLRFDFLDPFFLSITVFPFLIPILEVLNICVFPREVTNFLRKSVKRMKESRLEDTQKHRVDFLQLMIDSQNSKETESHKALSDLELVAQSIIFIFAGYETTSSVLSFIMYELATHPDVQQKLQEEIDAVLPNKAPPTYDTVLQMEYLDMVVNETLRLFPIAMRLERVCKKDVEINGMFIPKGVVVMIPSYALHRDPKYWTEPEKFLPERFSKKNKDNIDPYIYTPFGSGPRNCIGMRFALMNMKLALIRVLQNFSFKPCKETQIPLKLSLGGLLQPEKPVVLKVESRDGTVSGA
U.S. Environmental Protection Agency [EPA]
National Institutes of Environmental Health Sciences [NIEHS]
National Toxicology Program [NTP]
U.S. Food and Drug Administration [FDA]
Cytochrome P450 (CYP) enzymes are membrane-bound hemeproteins that play a key role in metabolism of drugs and xenobiotics. Evaluation of the effect of chemicals on CYP isozymes is useful to minimize the adverse drug reactions and toxicities in drug development process. Tox21 chemicals were tested for their effect on CYP enzyme activities by using P450-Glo (TM) screening systems (Promega Corporation, Madison, WI). These systems provide a luminescent method containing proluciferin substrates and are converted to luciferin products by CYP isozymes. The luciferin products formed are detected with a luciferin detection reagent, and the amount of light produced is proportional to CYP activity. P450-Glo (TM) CYP3A4 screening system (Catalog. No. V9910) was used to detect the compounds that interfere in CYP3A4 activity. The positive control compound used for CYP3A4 assay is ketoconazole (Sigma-Aldrich, St. Louis, MO).
Tox21 Assay Protocol Summary:
Two ul of enzyme-substrate mix was dispensed into medium binding white/solid 1536-well plates (Greiner Bio-One North America Inc., Monroe, NC) using a BioRaptr Flying Reagent Dispenser (FRD, Beckman Coulter, Brea, CA). Compounds dissolved in DMSO and positive control (ketoconazole) were transferred to the assay plates at 23 nl using a Pintool station (Wako, San Diego, CA). The assay plates were incubated at room temperature for 10 min. Then 2 ul of NADPH regeneration solution was added to each well of the assay plates using an FRD and incubated at room temperature for 1 h. The reaction was stopped by adding 4 ul of detection reagent using an FRD and after 20 min incubation at room temperature the luminescence signal was measured using a ViewLux plate reader (Perkin Elmer, Shelton, CT). Data were expressed as relative luminescence units.
In the case of `CC(C)=C1CC[C@@H](C)CC1=O`, the Potency entry is “inactive”. Still for that read-out and setting: with `Cc1cccc(N(C)C)c1` the entry was “inactive”; with `Cn1cnc2ncnc(N)c21`, “inactive”.

Turning to `CCCCCCCCC(C)=O`, the Potency entry is “inactive”. Still for that read-out and setting: to `CC1CCCCC1` belongs “inactive”. As to `O=C1NC2CCCCN2C12CCN(CCCN1c3ccccc3CCc3ccc(Cl)cc31)CC2` (stereo not given), the Potency entry is “inactive”. Same read-out and setting: to `O=C(O)Cc1ccc(OCCNC[C@H](O)c2ccccc2)cc1` belongs “inactive”; to `CCC(C)C(=O)OC` (stereo not given), “inactive”; to `Cc1c(C(=O)O)cccc1[N+](=O)[O-]`, “inactive”. On the same count and under the same terms, with `CC1=C(/C=C/C(C)=C/C=C/C(C)=C\C=O)C(C)(C)CCC1` the figure was 30 µM (active); with `CC(=O)Oc1ccc(C2(c3ccc(OC(C)=O)cc3)C(=O)Nc3ccccc32)cc1`, “inactive”; with `O=C(Oc1ccccc1)c1cccc(C(=O)Oc2ccccc2)c1`, “inactive”. Still for that read-out and setting: to `CC(=O)OC1CCCCC1` belongs “inactive”. With `C/C=C/c1ccc(OC)c(OC)c1`, the Potency was 20 µM (active). Same read-out and setting: with `O=C(Nc1ccc(Cl)cc1)Nc1ccc(Cl)c(C(F)(F)F)c1` the entry was “inactive”. The same measure, in the same setting: with `Cc1cccc(C)c1NC(=O)CN1CCN(CCCC(c2ccc(F)cc2)c2ccc(F)cc2)CC1` the entry was “inactive”; with `Cc1ccc2ccc3cccc4ccc1c2c34`, 20 µM (active).

Take `CCCCCCCC(=O)OCC`: the Potency entry is “inactive”. On the same count and under the same terms, to `CC(=O)C=O` belongs “inactive”; to `CN(Cc1cc(Br)cc(Br)c1N)C1CCCCC1`, “inactive”; to `CCCC(O)C(O)CO` (stereo not given), “inactive”. As for `C#CC(O)CCC` (stereo not given), the Potency result is “inactive”. With `CCCCCCCC(OC)OC`, the Potency result was “inactive”. Take `c1cc[nH]c1`: the Potency entry is “inactive”.

For the molecule `O=C(NO)c1ccccc1`, the Potency entry was “inactive”. Consider `O=C1NCN(c2ccccc2)C12CCN(CCCC(c1ccc(F)cc1)c1ccc(F)cc1)CC2`, for which the Potency entry is “inactive”. On to `CCO[Si](C)(C)OCC`, for which the Potency result was “inactive”. With `Cc1ccc(O)cn1`, the Potency result is “inactive”. `CCCCCCCCCCc1ccccc1`: the Potency result was “inactive”. Same read-out and setting: to `N#CSCSc1nc2ccccc2s1` belongs “inactive”; to `C=CC(=O)OCCOCC(CC)(COCCOC(=O)C=C)COCCOC(=O)C=C`, 0.932 µM (active); to `COc1ccc(C#N)cc1`, “inactive”. Still for that read-out and setting: to `C=C(C)CCCC` belongs “inactive”. Consider `Clc1cccnc1`, for which the Potency entry is “inactive”. As for `CC(C)(C)CC(C)(C)c1ccccc1O`, the Potency is 63.6 µM (active).

On to `Cc1cc2c(C(C)C)c(O)c(O)c(C=O)c2c(O)c1-c1c(C)cc2c(C(C)C)c(O)c(O)c(C=O)c2c1O`, for which the Potency entry was “inactive”. Consider `CC1(C)C(=O)N(CO)C(=O)N1CO`, for which the Potency result is “inactive”. Take `O=S(=O)(O)c1cc(S(=O)(=O)O)c2ccc3c(S(=O)(=O)O)cc(S(=O)(=O)O)c4ccc1c2c43`: the activity change, negative = inhibition is 10.6% [at 23.6 µM] (inactive). Take `CCCCCCC(C)OC(=O)COc1nc(F)c(Cl)c(N)c1Cl` (stereo not given): the Potency was 7.96 µM (active). Turning to `CCN(CC)c1ccc(N)cc1`, the Potency is 11.6 µM (active).
